High-throughput results (PubChem BioAssay)
This is a sample that favours compounds with a hit; in the whole collection about 4.1% have one here.
ALR H2O2 inh = human ALR oxidase inhibition via reduced H2O2; purified ALR, DTT oxidation, H2O2 HRP-luminol luminescence; AID 485317; P55789; inhibition, % (no concentration beside the values); 290,000 compounds, 3.8% hits;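 active = mean replicate inhibition above about 79%, with every replicate also reaching it, limit read from the data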
Target sequence (P55789 whole entry, looked up): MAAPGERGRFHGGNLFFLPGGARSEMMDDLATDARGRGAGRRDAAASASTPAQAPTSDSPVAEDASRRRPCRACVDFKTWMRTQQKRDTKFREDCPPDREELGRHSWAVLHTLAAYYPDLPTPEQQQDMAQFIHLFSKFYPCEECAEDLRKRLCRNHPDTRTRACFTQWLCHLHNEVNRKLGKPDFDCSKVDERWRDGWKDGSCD
HIV Env fusion = blocks HIV Env-driven cell-cell fusion. HeLa-JRFL Env/CEM21 cell fusion, luciferase. inhibition, % at 12.3 µM. 360,000 compounds, 1.1% hits. AID 651610;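 active = mean replicate inhibition score of at least 50 and every replicate individually at or above 50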
Casp6 inh = blocks human caspase-6 cleavage activity. P55212. purified caspase-6, Z-VEID-R110 cleavage fluorescence. 350,000 compounds, 0.53% hits. inhibition, % at 12.5 µM;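 active = mean inhibition across replicates at least about 35%, with every replicate also reaching that limit, limit read from the data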
Target sequence (P55212 24-179 limits assumed): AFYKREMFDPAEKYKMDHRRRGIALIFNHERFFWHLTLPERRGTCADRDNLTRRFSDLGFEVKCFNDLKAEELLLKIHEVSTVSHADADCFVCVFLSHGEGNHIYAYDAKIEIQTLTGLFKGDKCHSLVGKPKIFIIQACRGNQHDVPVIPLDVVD
Target sequence (P55212 194-293 limits assumed): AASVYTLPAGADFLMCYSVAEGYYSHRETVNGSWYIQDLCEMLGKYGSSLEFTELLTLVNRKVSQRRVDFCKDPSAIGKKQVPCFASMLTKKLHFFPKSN
F508del corr = CFTR F508del correction in bronchial cells; CFBE cells, YFP halide quenching; stimulated with forskolin plus potentiator P3; % fluorescence drop versus neutral controls; AID 720511; 350,000 compounds, 0.36% hits; activity (quench increase), % at 7.58 µM;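 active = mean added fluorescence quench of at least 8% versus neutral control, with both replicates also reaching 8%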;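 also: cells transiently co-express mutant CFTR-F508del with the halide-sensitive YFP; corrector assay measuring rescue of mutant channel to the surface after 24 h compound exposure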
PglD DTNB = inhibitors of Campylobacter jejuni PglD acetyltransferase; purified PglD enzyme, DTNB colorimetric CoA detection; inhibition, % at 12.5 µM; 360,000 compounds, 0.098% hits; AID 602405; in the data active = inhibition above about 16%, passing the limit was not always enough
NSD2 inh = blocks human histone methyltransferase NSD2 | O96028 | NSD2 peptide methylation, AlphaScreen, 120 min | inhibition, % at 12.5 µM | 310,000 compounds, 0.54% hits | AID 743445; in the data active = inhibition above about 50%
Each line names hits and unclear results; the compound was inactive in the other large screens.

CC(C)NC(=O)N[C@H]1C=C[C@H](CC(=O)N2CCCCC2)O[C@H]1CO	none (no result: ALR H2O2 inh, NSD2 inh)
CCN1CCn2c3c(c4cccc(C)c42)CCCC31 (stereo unspecified)	none (no result: ALR H2O2 inh)
O=C(Cc1ccccc1)N1C[C@@H]2[C@H](c3ccccc31)[C@H](CO)N2C(=O)C1CC1	none (no result: ALR H2O2 inh, HIV Env fusion, NSD2 inh)
COc1cc(/C=N/N=C/c2cc(OC)c(O)c(OC)c2)cc(OC)c1O	ALR H2O2 inh 98 (no result: Casp6 inh, F508del corr, PglD DTNB)
Cc1nc2cc(N)ccc2n1-c1ccccc1	ALR H2O2 inh 99 (no result: PglD DTNB)
CN(C)CCNC(=O)c1ccc2c(c1)N(Cc1ccc(F)cc1)CCS2	ALR H2O2 inh 99 (no result: NSD2 inh)
C[C@H]1CN([C@@H](C)CO)C(=O)c2cc(-c3ccc(F)cc3)cnc2O[C@@H]1CN(C)C(=O)Nc1ccc(F)cc1	none (no result: ALR H2O2 inh, Casp6 inh, PglD DTNB, NSD2 inh)
Cn1nc(CC#N)c2c(=N)n(N)cnc21	none (no result: ALR H2O2 inh)
CNC(=O)C[C@@H]1CC[C@H]2[C@H](COc3ccc(NC(=O)c4ccc(F)c(F)c4)cc3C(=O)N2C)O1	none (no result: ALR H2O2 inh, NSD2 inh)
CC1CCN(CCCNC(=O)COc2cc(=O)n(C)c3ccccc23)CC1	Casp6 inh 78.2 (no result: F508del corr)
COC(=O)C[C@@H]1C[C@H]2c3cc(NC(=O)NC4CCCCC4)ccc3O[C@H]2[C@H](CO)O1	none (no result: ALR H2O2 inh, NSD2 inh)
CC(=O)c1sc(C(=O)O)c(-c2ccco2)c1-c1ccco1	Casp6 inh 64 (no result: PglD DTNB)
Nc1nn(-c2ccccc2)c(N)c1N=Nc1ccc2c(c1)OCO2	ALR H2O2 inh 95 (no result: Casp6 inh, F508del corr, PglD DTNB)
CCOC(=O)c1ccc(NC(=O)CSCc2ccco2)cc1	ALR H2O2 inh 100 (no result: Casp6 inh, F508del corr, PglD DTNB)
O=C(C[C@H]1CC[C@@H]2[C@H](COC[C@H](O)CN2Cc2nccs2)O1)NCc1ccc(F)cc1	none (no result: ALR H2O2 inh, NSD2 inh)
O=C(O)CCCN1C(=O)/C(=C\c2ccc(-c3nc4ccccc4s3)o2)SC1=S	ALR H2O2 inh 94, Casp6 inh 43
Cc1cc(Sc2ncnc(N)c2[N+](=O)[O-])ncn1	none (no result: HIV Env fusion, Casp6 inh, F508del corr, PglD DTNB)
CO[C@H]1CN(C)C(=O)c2cc(NC(C)=O)ccc2OC[C@@H](C)N(C(=O)c2cnccn2)C[C@H]1C	none (no result: ALR H2O2 inh, Casp6 inh, NSD2 inh)
CO/N=C/c1ccc(N2CCN(C(=O)c3ccc(Cl)cc3Cl)CC2)c([N+](=O)[O-])c1	HIV Env fusion 78 (no result: Casp6 inh, F508del corr)
O=C(CSc1nc2c(sc3ccccc32)c(=O)n1CCO)NCc1ccco1	none (no result: Casp6 inh, F508del corr)
Cc1cccc(C)c1-n1c(SCC(=O)N2CC(=O)Nc3ccccc32)nc2ccccc2c1=O	none (no result: Casp6 inh, F508del corr, PglD DTNB)
N#CC(C#N)=Cc1cc2ccccc2nc1N1CCOCC1	ALR H2O2 inh 95 (no result: Casp6 inh, F508del corr)
COc1ccc(C2C3=C(CC(C)(C)CC3=O)Oc3ncn(Cc4ccccc4)c(=N)c32)cc1 (stereo unspecified)	HIV Env fusion 61 (no result: Casp6 inh, F508del corr)
COc1ccc(CN2CC3(CCN(Cc4ccccn4)CC3)c3c(n(C)c4cc(OC)ccc34)[C@@H]2CO)cc1	none (no result: ALR H2O2 inh, HIV Env fusion, Casp6 inh, PglD DTNB, NSD2 inh)
CC1Cc2nc(SCC(=O)Nc3ccc4c(c3)OCCO4)n(C)c(=O)c2S1 (stereo unspecified)	ALR H2O2 inh 94 (no result: HIV Env fusion, Casp6 inh, F508del corr)
COc1cc(/C=N/Nc2ccc(Cl)nn2)cc(OC)c1O	ALR H2O2 inh 95
c1csc(CNc2ncnc3sccc23)c1	HIV Env fusion 80.0 (no result: Casp6 inh, F508del corr)
O=C1c2cccc3c(N4CCCCC4)ccc(c23)C(=O)N1c1cccc(O)c1	F508del corr 13.8 (no result: PglD DTNB)
CCCc1cn([C@H]2C[C@@H]3O[C@H](CO)CC[C@@H]3O[C@@H]2CCc2ccc(-c3ccccc3C#N)cc2)nn1	none (no result: ALR H2O2 inh, HIV Env fusion, PglD DTNB, NSD2 inh)
COc1ccc(S(=O)(=O)Nc2ccc3c(c2)CC(=O)N([C@@H](C)CO)C[C@@H](C)[C@@H](CN(C)C(=O)Nc2ccc4c(c2)OCO4)O3)cc1	none (no result: ALR H2O2 inh, NSD2 inh)
COc1ccc(CC(=O)Nc2ccccc2N2CCCCC2)cc1OC	none
O=C(NC[C@H]1CC[C@H]2[C@H](CN2Cc2nccs2)O1)C1CCC1	none (no result: ALR H2O2 inh, HIV Env fusion, PglD DTNB, NSD2 inh)
O=C([C@H]1[C@H](CO)[C@H]2Cn3c(cccc3=O)[C@H]2N1CC1CC1)N1CCc2ccccc2C1	none (no result: ALR H2O2 inh, HIV Env fusion, NSD2 inh)
O=C1S/C(=C\C=C\c2ccco2)C(=O)N1c1ccc(O)cc1	Casp6 inh 43.1 (no result: F508del corr, PglD DTNB)
Cc1ccc(NC(=S)NNC(=O)Nc2ccccc2)cc1	ALR H2O2 inh 97 (no result: PglD DTNB)
COc1ccccc1N=c1oc2c(OC)cccc2cc1C(=O)NCc1ccco1	ALR H2O2 inh 85.9 (no result: HIV Env fusion, Casp6 inh, F508del corr, NSD2 inh)
CC1C/C(=N/Nc2nc3ccccc3[nH]2)CC(C)(C)C1 (stereo unspecified)	ALR H2O2 inh 99 (no result: PglD DTNB)
Cn1cc(S(=O)(=O)N2CCOCC2)cc1C(=O)Nc1cccc(Cl)c1	HIV Env fusion 98 (no result: NSD2 inh)
FC(F)(F)c1cccc(N2CCC(N=CN3CCCCCC3)=N2)c1	none (no result: PglD DTNB)
CCNC(=S)NNc1nncc2ccccc12	ALR H2O2 inh 98.6 (no result: PglD DTNB)
COc1cccc2c1NC(C(=O)O)C1CC=CC21 (stereo unspecified)	ALR H2O2 inh 81 (no result: HIV Env fusion, Casp6 inh, F508del corr, PglD DTNB, NSD2 inh)
O=C(CSc1nnc(Cn2c(=O)sc3ccccc32)n1-c1ccccc1)NCc1ccco1	F508del corr 10.4 (no result: NSD2 inh)
Nc1ccc2nc(C3CCCCC3)[nH]c2c1	ALR H2O2 inh 99.3
Cc1ccc(S(=O)(=O)NCc2ccccc2)cc1C(=O)N1CCN(S(=O)(=O)c2ccccc2)CC1	none (no result: ALR H2O2 inh)
Oc1ccccc1-c1cc(C(F)(F)C(F)F)nc(-c2ccccc2)n1	none (no result: Casp6 inh, F508del corr)
C[n+]1c2cc(N)ccc2cc2ccc(N)cc21	F508del corr 62 (no result: ALR H2O2 inh, NSD2 inh)
Cc1[nH]c2ccccc2c1-c1nc2ccccc2[nH]1	ALR H2O2 inh 89.3 (no result: Casp6 inh, F508del corr)
COC(=O)C[C@@H]1CC[C@@H]2[C@H](COc3ccc(NS(=O)(=O)c4ccc(F)cc4)cc3C(=O)N2C)O1	none (no result: ALR H2O2 inh, Casp6 inh, NSD2 inh)
